Measured values from ChEMBL document CHEMBL3988442, “University of Dundee, Small-Polar-MMV Screening Library” (2021).
For some of these results: Entries with a potency or affinity are not part of this list.

Experiments:
Parameters in all cases: scale not given: direction of the effect not stated beside the values
[1] = biological target: Protein translocase subunit SecA (Escherichia coli (strain K12)) (UniProt P10408); test: Assay to Identify E. coli SecA ATPase Inhibitors; format: functional; conditions: 30 µM
[2] = biological target: T1, Ubiquitin-activating enzyme e1, putative (Leishmania donovani (strain BPK282A1)) (UniProt E9BSI1); test: Leishmania donovani Ubiquitin Activating Enzyme (LdE1); format: functional; conditions: 30 µM
T1 sequence (whole entry): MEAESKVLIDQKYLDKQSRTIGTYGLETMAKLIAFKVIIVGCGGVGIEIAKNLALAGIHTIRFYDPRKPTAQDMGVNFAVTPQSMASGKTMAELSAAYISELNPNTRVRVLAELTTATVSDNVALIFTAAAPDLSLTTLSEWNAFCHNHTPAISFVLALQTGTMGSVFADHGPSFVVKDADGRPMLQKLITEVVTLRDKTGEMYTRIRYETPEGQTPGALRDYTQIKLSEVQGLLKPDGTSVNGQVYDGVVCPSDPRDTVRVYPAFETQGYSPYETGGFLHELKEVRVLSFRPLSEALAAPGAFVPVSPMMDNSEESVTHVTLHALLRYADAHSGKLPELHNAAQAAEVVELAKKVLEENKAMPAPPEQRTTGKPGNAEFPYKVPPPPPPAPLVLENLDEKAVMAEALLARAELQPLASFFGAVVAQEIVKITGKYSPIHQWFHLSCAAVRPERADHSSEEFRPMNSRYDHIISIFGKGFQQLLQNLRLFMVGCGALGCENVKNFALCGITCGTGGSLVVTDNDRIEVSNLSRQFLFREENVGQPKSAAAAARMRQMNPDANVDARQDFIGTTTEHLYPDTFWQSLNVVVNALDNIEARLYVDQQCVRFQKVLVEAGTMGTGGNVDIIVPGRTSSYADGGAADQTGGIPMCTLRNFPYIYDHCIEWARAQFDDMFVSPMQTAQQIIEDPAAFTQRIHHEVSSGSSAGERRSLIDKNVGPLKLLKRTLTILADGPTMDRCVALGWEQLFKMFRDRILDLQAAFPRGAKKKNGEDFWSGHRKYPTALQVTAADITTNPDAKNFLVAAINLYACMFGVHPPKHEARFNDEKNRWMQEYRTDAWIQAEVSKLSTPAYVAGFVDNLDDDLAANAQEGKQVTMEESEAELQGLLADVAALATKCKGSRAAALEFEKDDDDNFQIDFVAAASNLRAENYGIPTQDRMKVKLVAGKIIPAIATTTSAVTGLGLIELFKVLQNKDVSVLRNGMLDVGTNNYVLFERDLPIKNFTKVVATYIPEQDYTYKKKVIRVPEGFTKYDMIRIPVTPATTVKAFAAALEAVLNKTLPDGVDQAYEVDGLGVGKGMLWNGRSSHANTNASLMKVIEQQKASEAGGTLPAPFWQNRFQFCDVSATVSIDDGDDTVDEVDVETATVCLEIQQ

[3] = biological target: AMP-activated protein kinase, AMPK (Homo sapiens) (UniProt P54646+O43741+P54619+Q9UGJ0+Q9Y478+Q13131+Q9UGI9); test: AMP-dependent Kinase enzyme assay. An in vitro enzyme assay that detects ADP turnover that is directly proportional to AMPK activity. This uses naive AMPK that is activated during the assay with MK-8722; format: functional; conditions: 30 µM
[4] = biological target: Sialic acid-binding Ig-like lectin 9 (Homo sapiens) (UniProt Q9Y336); test: Hs-Siglec9 ALPHAscreen SOP 20170721; conditions: 10 µM
Trypanosoma cruzi = test: Trypanosoma cruzi phosphomannomutase and mannose-1-phosphate guanylyltransferase assay; format: functional; conditions: 10 µM
[5] = biological target: T2, Arginase-2, mitochondrial (Homo sapiens) (UniProt P78540); test: in vitro enzyme assay to detect the production of urea directly proportional to the activity of Arginase II; format: functional; conditions: 33.3 µM; also: in the data most compounds retested in dose-response had high values
T2 sequence (whole entry): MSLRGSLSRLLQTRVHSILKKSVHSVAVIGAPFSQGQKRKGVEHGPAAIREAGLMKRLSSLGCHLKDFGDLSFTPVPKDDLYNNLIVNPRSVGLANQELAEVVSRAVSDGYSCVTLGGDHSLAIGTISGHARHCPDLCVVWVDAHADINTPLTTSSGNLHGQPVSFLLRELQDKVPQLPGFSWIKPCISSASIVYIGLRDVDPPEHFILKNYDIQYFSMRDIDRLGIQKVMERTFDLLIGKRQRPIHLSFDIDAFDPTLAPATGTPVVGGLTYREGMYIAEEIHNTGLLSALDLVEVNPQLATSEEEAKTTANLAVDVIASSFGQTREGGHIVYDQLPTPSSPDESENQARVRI

[6] = biological target: T3, Proteasome subunit beta (Trypanosoma cruzi) (UniProt O96673); test: Trypanosoma cruzi proteasome chymotrypsin-like activity (TcProtChymo) assay.; also: in the data most compounds retested in dose-response had high values; format: functional; conditions: 9.37 µM
T3 sequence (whole entry): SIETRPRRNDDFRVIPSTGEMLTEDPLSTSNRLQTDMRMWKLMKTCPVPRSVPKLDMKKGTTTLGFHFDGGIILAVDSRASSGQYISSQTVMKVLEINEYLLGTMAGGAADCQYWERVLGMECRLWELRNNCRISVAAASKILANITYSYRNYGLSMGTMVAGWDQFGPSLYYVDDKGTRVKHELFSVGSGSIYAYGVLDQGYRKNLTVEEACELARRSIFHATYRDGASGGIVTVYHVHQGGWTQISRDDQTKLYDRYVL

Homo sapiens = species on record: Homo sapiens; test: To identify inhibition of the IFN signalling (Jak-Stat) pathway via expression of an eGFP reporter gene under the control of an IFN-stimulated response element (ISRE) containing MxA promoter.; format: functional; conditions: 30 µM
[7] = biological target: T4, Tyrosyl-tRNA synthetase, putative (Trypanosoma cruzi (strain CL Brener)) (UniProt Q4DSP6); test: Trypanosoma cruzi tyrosyl tRNA synthetase (TcYRS) _High Tyrosine SOP; format: functional; conditions: 30 µM; also: in the data most compounds retested in dose-response had high values
T4 sequence (whole entry): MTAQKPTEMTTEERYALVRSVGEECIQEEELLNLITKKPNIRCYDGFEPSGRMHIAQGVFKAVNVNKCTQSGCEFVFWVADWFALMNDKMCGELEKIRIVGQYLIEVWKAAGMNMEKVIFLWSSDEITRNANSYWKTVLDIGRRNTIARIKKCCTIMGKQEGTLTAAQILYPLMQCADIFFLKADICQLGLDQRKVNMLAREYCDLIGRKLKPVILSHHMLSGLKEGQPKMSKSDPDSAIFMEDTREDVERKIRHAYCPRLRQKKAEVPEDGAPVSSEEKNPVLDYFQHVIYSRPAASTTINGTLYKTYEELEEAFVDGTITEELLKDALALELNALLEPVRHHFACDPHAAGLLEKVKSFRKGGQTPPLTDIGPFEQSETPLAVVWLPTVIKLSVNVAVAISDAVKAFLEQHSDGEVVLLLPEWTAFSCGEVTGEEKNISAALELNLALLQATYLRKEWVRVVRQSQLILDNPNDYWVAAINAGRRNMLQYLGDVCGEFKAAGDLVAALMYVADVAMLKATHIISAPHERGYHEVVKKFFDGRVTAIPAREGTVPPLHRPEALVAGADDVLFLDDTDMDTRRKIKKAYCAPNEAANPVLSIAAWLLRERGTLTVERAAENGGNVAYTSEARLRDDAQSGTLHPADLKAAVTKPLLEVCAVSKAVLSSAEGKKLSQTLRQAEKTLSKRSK

[8] = biological target: T4, Tyrosyl-tRNA synthetase, putative (Trypanosoma cruzi (strain CL Brener)); test: Trypanosoma cruzi tyrosyl tRNA synthetase (TcYRS) SOP; format: functional; conditions: 30 µM
[9] = biological target: Chromo domain-containing protein 1 (Saccharomyces cerevisiae (strain ATCC 204508 / S288c) (Baker's yeast)) (UniProt P32657); test: ScCHD-1 Enzyme Inhibition Assay; format: functional; conditions: 30 µM; also: in the data most compounds retested in dose-response had high values
Sequence of Chromo domain-containing protein 1 (Saccharomyces cerevisiae (strain ATCC 204508 / S288c) (Baker's yeast)) (P32657 whole entry, the tested form may be a part): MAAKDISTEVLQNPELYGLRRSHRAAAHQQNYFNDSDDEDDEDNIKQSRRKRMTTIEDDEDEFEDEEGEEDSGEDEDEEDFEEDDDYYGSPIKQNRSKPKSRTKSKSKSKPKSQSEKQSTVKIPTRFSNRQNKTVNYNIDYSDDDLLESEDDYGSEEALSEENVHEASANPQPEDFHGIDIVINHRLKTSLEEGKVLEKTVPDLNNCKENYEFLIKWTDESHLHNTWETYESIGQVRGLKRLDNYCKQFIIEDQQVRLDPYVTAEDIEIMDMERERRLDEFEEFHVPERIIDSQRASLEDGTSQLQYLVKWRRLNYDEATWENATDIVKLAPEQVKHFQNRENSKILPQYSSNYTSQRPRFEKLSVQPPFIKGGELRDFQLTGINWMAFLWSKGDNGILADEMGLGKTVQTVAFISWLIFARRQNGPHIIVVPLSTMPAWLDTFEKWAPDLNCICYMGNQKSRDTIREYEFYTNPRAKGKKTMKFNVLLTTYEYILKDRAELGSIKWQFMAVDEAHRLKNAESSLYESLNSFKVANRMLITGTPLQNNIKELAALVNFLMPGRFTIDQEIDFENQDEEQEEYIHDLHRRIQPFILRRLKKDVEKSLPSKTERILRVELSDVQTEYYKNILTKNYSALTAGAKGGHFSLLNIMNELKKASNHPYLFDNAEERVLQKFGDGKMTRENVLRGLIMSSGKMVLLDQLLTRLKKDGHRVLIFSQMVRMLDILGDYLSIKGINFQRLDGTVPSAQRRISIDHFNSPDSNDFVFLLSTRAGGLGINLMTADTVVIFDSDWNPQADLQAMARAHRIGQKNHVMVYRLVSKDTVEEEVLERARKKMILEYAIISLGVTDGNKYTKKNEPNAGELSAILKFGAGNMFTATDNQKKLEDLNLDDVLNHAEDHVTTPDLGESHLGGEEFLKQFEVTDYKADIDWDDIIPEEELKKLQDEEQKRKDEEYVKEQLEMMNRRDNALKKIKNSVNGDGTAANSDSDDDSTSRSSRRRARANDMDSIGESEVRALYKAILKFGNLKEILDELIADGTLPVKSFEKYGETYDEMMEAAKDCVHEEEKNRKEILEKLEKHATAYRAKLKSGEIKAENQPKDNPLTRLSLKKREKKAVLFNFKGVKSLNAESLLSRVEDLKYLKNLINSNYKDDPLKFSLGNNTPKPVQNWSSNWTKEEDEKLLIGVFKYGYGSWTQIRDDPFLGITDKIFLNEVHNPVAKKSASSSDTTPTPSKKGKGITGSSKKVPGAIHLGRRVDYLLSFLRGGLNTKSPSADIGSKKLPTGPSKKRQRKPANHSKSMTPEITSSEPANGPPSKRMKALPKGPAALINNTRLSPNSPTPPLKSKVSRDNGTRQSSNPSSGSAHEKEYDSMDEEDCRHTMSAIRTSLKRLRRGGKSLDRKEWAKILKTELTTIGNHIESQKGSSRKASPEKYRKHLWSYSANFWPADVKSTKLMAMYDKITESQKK

Sequence of Sialic acid-binding Ig-like lectin 9 (Homo sapiens) (Q9Y336 whole entry): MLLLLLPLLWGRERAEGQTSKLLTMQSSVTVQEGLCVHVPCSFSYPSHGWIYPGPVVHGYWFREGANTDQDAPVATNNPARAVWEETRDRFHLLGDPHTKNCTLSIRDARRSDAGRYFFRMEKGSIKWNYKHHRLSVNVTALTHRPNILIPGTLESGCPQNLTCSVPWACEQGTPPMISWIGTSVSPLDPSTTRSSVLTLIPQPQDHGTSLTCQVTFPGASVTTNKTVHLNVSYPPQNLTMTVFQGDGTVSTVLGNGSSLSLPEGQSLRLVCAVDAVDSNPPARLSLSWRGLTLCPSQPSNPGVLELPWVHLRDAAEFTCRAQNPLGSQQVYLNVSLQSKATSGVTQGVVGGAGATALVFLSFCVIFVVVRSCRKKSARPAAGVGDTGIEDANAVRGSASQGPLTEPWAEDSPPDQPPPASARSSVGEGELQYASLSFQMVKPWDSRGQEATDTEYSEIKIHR
Sequence of Protein translocase subunit SecA (Escherichia coli (strain K12)) (P10408 whole entry): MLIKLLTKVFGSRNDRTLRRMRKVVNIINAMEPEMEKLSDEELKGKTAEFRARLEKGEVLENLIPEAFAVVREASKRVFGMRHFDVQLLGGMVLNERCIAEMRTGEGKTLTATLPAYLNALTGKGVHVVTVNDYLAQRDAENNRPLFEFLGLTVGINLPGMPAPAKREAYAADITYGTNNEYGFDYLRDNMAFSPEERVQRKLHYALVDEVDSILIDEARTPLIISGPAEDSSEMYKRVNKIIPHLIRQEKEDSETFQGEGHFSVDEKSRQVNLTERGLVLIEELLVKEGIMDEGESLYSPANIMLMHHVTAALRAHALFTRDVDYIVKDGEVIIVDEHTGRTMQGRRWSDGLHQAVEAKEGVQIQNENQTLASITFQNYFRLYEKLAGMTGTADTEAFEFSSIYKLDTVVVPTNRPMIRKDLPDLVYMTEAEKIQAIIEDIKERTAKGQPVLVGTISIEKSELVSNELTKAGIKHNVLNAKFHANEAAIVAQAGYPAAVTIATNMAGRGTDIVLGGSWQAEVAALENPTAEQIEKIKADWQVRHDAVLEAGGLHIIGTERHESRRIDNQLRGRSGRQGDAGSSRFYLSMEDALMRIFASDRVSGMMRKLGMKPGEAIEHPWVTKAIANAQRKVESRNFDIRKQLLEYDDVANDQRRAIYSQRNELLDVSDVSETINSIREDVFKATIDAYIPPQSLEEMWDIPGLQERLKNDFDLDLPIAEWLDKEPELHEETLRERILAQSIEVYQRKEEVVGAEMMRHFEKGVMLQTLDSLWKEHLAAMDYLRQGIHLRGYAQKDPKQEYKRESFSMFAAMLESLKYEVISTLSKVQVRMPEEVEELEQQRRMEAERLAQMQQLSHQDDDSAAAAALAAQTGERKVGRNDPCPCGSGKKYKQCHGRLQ

Structure (SMILES) | Percent Effect [1] | Percent Effect [2] | Percent Effect [3] | Percent Effect [4] | Percent Effect (Trypanosoma cruzi) | Percent Effect [5] | Percent Effect [6] | Percent Effect (Homo sapiens) | Percent Effect [7] | Percent Effect [8] | Percent Effect [9]
CCn1nc2c(cc1=O)CN(Cc1nc3ccccc3c(=O)[nH]1)CC2 | -5.88% | 5.48% | -24.8% | -1.63% | -1.57% | -1.36% | 18.3% | 10.3% | 6.45% | 10% | -4.67%
CC(C)Cc1noc(CN2CCN(C(=O)c3cccc(F)c3)CC2)n1 | -4.75% | -2.74% | 1.5% | 5.59% | 1.39% | 0% | 1.97% | 0.357% | 4.17% | 1.24% | 6.05%
OCC1CCCN1c1cc(NCCc2c[nH]c3ccccc23)ncn1 (stereo not given) | -4.95% | 0% | 12.3% | -7.58% | -2.15% | 0% | 18.6% | 35.3% | 1.07% | 7.5% | -5.88%
CC(C)OCCN1CCN(C(=O)c2cccc(CC#N)c2)CC1 | -0.779% | 18.2% | -4.35% | -10.2% | -8.99% | 4.27% | 11.2% | 18.6% | 4.85% | 9.76% | -7.58%
COc1cccc(OCCNC(=O)CN2CCN(C)CC2C)c1 (stereo not given) | -4.33% | 13.5% | -5.8% | 15% | 6.59% | -2.77% | 7.54% | 11.6% | 3.96% | 18.3% | -8.99%
CS(=O)(=O)N1CC[C@H]2[C@H](C[C@@H](Cn3cncn3)N2CC2CC2)C1 | -6.68% | 10.4% | 9.89% | 7.05% | -1.87% | -4.14% | 7.16% | -4% | 3.23% | 6.17% | -0.097%
Cn1c(C2CC2)nc2c1CCN(CCOc1ccc(C#N)cc1)C2 | -3.25% | -15.6% | 4.37% | 6.69% | 2.43% | -1.07% | 4.22% | -24.9% | 6.8% | 2.44% | -8.18%
Cc1noc(C(C)C)c1C(=O)N1CCOCC1CC(=O)c1ccco1 (stereo not given) | -0.641% | 0% | 17.2% | -3.82% | 0.487% | 1.18% | 7.38% | -20.2% | -2.13% | -7.79% | -0.46%
O=C(CCNCC(F)(F)F)N1CCC(Nc2cccnn2)CC1 | 2.07% | 28.9% | 4.48% | -13.6% | 5.13% | 4.68% | 8.88% | 12.2% | 4.43% | 23.5% | -14.7%
COc1ccc(C)cc1NC(=O)Nc1cnc(N2CCN(C)CC2)nc1 | -1.71% | 7.79% | 2.48% | -0.124% | 5.42% | -12.3% | 8.18% | 36.4% | 6.35% | 11.5% | -11.3%
O=C(Cc1ccc2c(c1)CCC2)NCCNc1ncccn1 | -2.76% | 21.1% | 0.848% | 1.21% | 2.89% | 3.96% | 18.4% | -17.3% | 6.4% | 30.9% | -10.6%
c1csc(CN2Cc3nccn3CC(Cn3cncn3)C2)n1 (stereo not given) | 1.97% | 2.74% | 0.961% | 63.8% | -0.794% | 3.19% | 11.2% | -1.52% | 4.17% | 13.6% | -0.0341%
FC(F)(F)COCCN1CCN(c2ccc3nncn3n2)CC1 | -4.65% | 10.4% | 0.707% | 9.49% | 4.87% | -3.92% | 2.87% | -15.5% | 5.83% | 14.6% | -6.46%
CC(=O)N1CCC2(CC1)CC(Oc1ccccc1)CO2 (stereo not given) | 1.79% | 2.74% | 2.24% | 9.38% | -4.17% | -1.2% | 19.6% | 1.3% | 6.25% | 8.64% | 3.27%
CC(C)(C)c1cc(CN2CC[C@@H](NC(=O)c3cccnc3)[C@H](O)C2)n[nH]1 | -3.5% | 1.39% | -10.7% | 10.3% | 4.37% | 17.7% | 6.49% | 15.6% | 3.16% | 12.8% | -6.81%
O=C1CO[C@@H]2CN(S(=O)(=O)c3ccccc3)C[C@H]2N1CC1CC1 | -1.03% | 8% | 4.02% | 2.54% | -3.28% | -44.3% | 7.86% | -3.38% | -8.33% | -20% | -6.74%
Cc1nc(C)n(CC2CCCN(Cc3nnc(-c4ccco4)o3)C2)n1 (stereo not given) | -3.02% | 0% | 11.3% | -2.45% | 3.02% | 3.55% | 3.74% | 4.98% | 5.32% | 5.2% | -1.67%
COCC1CN(C(=O)CNC(C)=O)Cc2ncnn2C1 (stereo not given) | -4.16% | 7.79% | 5.62% | 8.97% | 2.65% | 2.76% | 4.99% | -13.1% | 6.45% | 13.6% | 0.679%
CC(C)C(Sc1nnnn1-c1ccccc1)C(=O)NCc1cccnc1 (stereo not given) | -3.59% | 7.79% | 1.33% | -5.13% | -8.05% | -1.42% | 13% | 17% | 4.85% | 9.76% | -8.86%
CN(CC(=O)N1CCCC1Cn1cccn1)C1CC1 (stereo not given) | -4.84% | 10.1% | -1.88% | 13.2% | 1.04% | 0% | -0.0819% | 3.19% | 1.48% | 8.86% | -3.87%
